Measured values taken from PubChem BioAssay AID1852 (Sanford-Burnham Center for Chemical Genomics, 2009).
Screen size: about 2,500 compounds; about 1,100 (44%) were called active.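 The calls were made as follows: active = inhibition above 50% at 4 µM in the single-point screen; inactive = inhibition of 50% or less.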 So high a share suggests a set chosen from earlier hits. The list shows a part of the results.

Assay: blockers of TNF-a NF-kB luciferase induction – cell-based, HEK293T NF-kB-Luc, luminescence, selectivity assay for NOD1/NOD2 signaling inhibitor project, primary screen (AID 1852)
Details: TNF-a induced, 14 h, at 4 µM, hits give high values

| Structure (SMILES) | inhibition |
| --- | --- |
| O=C(CSc1nc2nc(-c3cccs3)cc(C(F)(F)F)c2c(=O)[nH]1)Nc1c(F)c(F)c(F)c(F)c1F | 92.5% (active) |
| O=C1C(Cl)=C(Nc2ccccc2)C(=O)c2ccccc21 | -83.5% (inactive) |
| C=CCSc1nsc(NC(=O)Nc2ccc(F)cc2)n1 | 43.4% (inactive) |
| O=C(NCc1cc(Br)cc(Br)c1OC(=O)c1ccccc1[N+](=O)[O-])c1ccccc1 | -35.5% (inactive) |
| COc1ccc(Nc2ncnc3ccc(Br)cc23)cc1OC | 64.4% (active) |
| CC(Nc1ncnc2ccccc12)c1ccccc1 (stereo not drawn) | 83.3% (active) |
| COc1cc(C2CC(c3cccs3)=NN2C(=O)CCl)ccc1OC(F)F (stereo not drawn) | 40.7% (inactive) |
| Cc1oc(-c2cc(F)ccc2F)nc1CN1CCN(c2ncnc3ccccc23)CC1 | 104% (active) |
| Cc1ccc(NC(=S)N/N=C/c2ccc([N+](=O)[O-])s2)cc1 | 100% (active) |
| NC(=O)c1sc2nc3c(c(-c4ccco4)c2c1N)CCCC3 | 83.5% (active) |
| Cn1c(=O)c(C(=O)CCl)c(N)n(Cc2ccccc2)c1=O | 72.4% (active) |
| Cn1c(=O)c2c(nc(Oc3ccc4ccccc4c3)n2C)n(C)c1=O | 40.5% (inactive) |
| COc1cc(Nc2c3ccccc3nc3ccccc23)cc(OC)c1OC | -0.2% (inactive) |
| CC1CCc2c(sc(NC(=O)/C=C/c3cccs3)c2C(=O)O)C1 (stereo not drawn) | 31.1% (inactive) |
| CCc1ccc(OCC(=O)Nc2ccc(-c3cc4ccccc4oc3=O)c(OC)c2)cc1 | 51.2% (active) |
| O=C(N/N=C/c1ccc([N+](=O)[O-])o1)c1ccc2c(c1)OCO2 | 71.8% (active) |
| Cc1nc2c(Br)cc(Br)cc2cc1O | 8.1% (inactive) |
| COc1ccc(C)cc1NC(=O)CN(C)S(=O)(=O)c1ccc2c(c1)c(=O)n(C)c(=O)n2C | 19.7% (inactive) |
| COC(=O)c1scc(S(=O)(=O)C(C)C)c1N/N=C(\C#N)C(=O)c1ccc(Cl)cc1 | 27.4% (inactive) |
| COc1ccc(-n2c(C)c(C(C)=O)c3cc(OC(C)=O)ccc32)cc1 | 94.8% (active) |
| O=[N+]([O-])c1cc(Cl)cc(/C=N/NC(=S)Nc2cc(S(=O)(=O)N3CCOCC3)ccc2Cl)c1O | 49.1% (inactive) |

| Structure (SMILES) | inhibition |
| --- | --- |
| CNC(=O)c1nnsc1S(=O)(=O)c1ccc(Cl)cc1 | 91.4% (active) |
| CC(=O)NC(c1ccccc1)c1cc([N+](=O)[O-])c2cccnc2c1O (stereo not drawn) | 99.5% (active) |
| CS(=O)(=O)c1ccc(Sc2nc3ccccc3s2)c([N+](=O)[O-])c1 | -1.5% (inactive) |
| Cc1[nH]c2ccccc2c1C(=O)CCl | 95.3% (active) |
| O=C(Nc1ccc(Oc2cccnc2)nc1)c1ccc(C(F)(F)F)cc1 | 42.6% (inactive) |
| Cc1[nH]n(-c2cccc(Cl)c2)c(=O)c1-c1ccc(Cl)cc1 | 51.9% (active) |
| O=C(NCc1cccnc1)/C(=C\c1ccc(-c2ccc(Cl)c(Cl)c2)o1)S(=O)(=O)c1ccccc1 | 109% (active) |
| O=C(Nc1ccc(Cl)cn1)C1CCN(c2ncnc3c2nc2n3CCCCC2)CC1 | 76.4% (active) |
| O=C(CSCc1ccccc1Cl)N1CCN(c2ccccn2)CC1 | -30.9% (inactive) |
| Cc1nc2ccc(NS(=O)(=O)c3c(C)c(C)cc(C)c3C)cc2s1 | 61.8% (active) |
| CC1=C(C(=O)NC2CCCc3c2cnn3-c2ccc(F)cc2F)OCCO1 (stereo not drawn) | 40.2% (inactive) |
| O=C(NNC(=O)c1cc(-c2ccccc2)nn1-c1ccccc1)c1ccccc1 | 11.9% (inactive) |
| CC(=O)Nc1ccc2nc(NC(=O)c3ccc([N+](=O)[O-])s3)sc2c1 | 19.3% (inactive) |
| CCc1ccc(S(=O)(=O)Nc2cc(SCC(=O)O)c(O)c3ccccc23)cc1 | 8% (inactive) |
| Cc1ccc(C2=NOC(=O)/C2=C\C=C\c2ccccc2)cc1 | 94.8% (active) |
| O=C(Nc1nnc(-c2ccc(F)cc2)o1)c1cc(Cl)sc1Cl | 96.6% (active) |
| CC1=C(C(=O)OCc2ccc3c(c2)OCO3)C(c2ccc(Cl)cc2)NC(=O)N1 (stereo not drawn) | 102% (active) |
| COc1cc(/C=C/C(=O)c2ccc(NS(=O)(=O)c3ccc(C)cc3)cc2)cc(OC)c1O | 78.9% (active) |
| COc1ccc(-n2cc(C#N)c(=O)[nH]c2=O)cc1 | 47.1% (inactive) |
| CCc1ccc(-c2nc(CSCC(=O)N3CCN(c4ccccn4)CC3)c(C)o2)cc1 | 73.1% (active) |
| Cc1ccc(/C=C2\SC(=S)N(C(Cc3ccccc3)C(=O)O)C2=O)cc1 (stereo not drawn) | 25.1% (inactive) |

| Structure (SMILES) | inhibition |
| --- | --- |
| Fc1ccc(F)c(CNc2ncnc3cc(Cl)ccc23)c1 | 8.3% (inactive) |
| N#CC1=C(N)N2C(=C(C#N)C1c1cccc(Br)c1)Nc1ccccc12 (stereo not drawn) | 89.3% (active) |
| O=C(c1cc2nc(-c3ccc(F)cc3)cc(C(F)(F)F)n2n1)N1CCCCC1c1cccnc1 (stereo not drawn) | 34.3% (inactive) |
| COC(=O)c1ccc(Nc2c([N+](=O)[O-])c(=O)oc3ccccc23)cc1 | 99.5% (active) |
| CCc1nnc(NC(=O)c2ccc(Cl)c(S(=O)(=O)N3CCc4ccccc43)c2)s1 | 53.5% (active) |
| O=C(CCCc1nc(-c2ccc(Cl)cc2)no1)NC1CCCCC1 | 28.3% (inactive) |
| CCOC(=O)CC1CCCCN1C(=O)c1cc(COc2cccc3cnccc23)on1 (stereo not drawn) | 60.8% (active) |
| CC(=O)N(c1ccccc1Cl)S(=O)(=O)c1ccc(Cl)cc1 | 9.8% (inactive) |
| COc1ccc(OC)c(CCNC(=O)c2ccc3c(=O)[nH]c4c(C(=O)NC(C)C)sc(=S)n4c3c2)c1 | 35.7% (inactive) |
| CCN1CCN(S(=O)(=O)c2ccc(Cl)c(C(=O)Nc3cc(Cl)ccc3N3CCOCC3)c2)CC1 | 28.9% (inactive) |
| Cc1ccc(CC(=O)Nc2ccncc2)cc1 | 38.6% (inactive) |
| CN(C)S(=O)(=O)c1cccc(NC(=O)c2ccc(COc3ccccc3)cc2)c1 | 80.7% (active) |
| COCCN(Cc1ccccc1)C(=O)c1cc(-c2ccc(OC)c(OC)c2)nc2ccccc12 | 20% (inactive) |
| C/C(=N\NC(=O)c1cc(Cl)ccc1O)c1ccc(Br)s1 | 48% (inactive) |
| CC(=O)N1CCCc2cc(S(=O)(=O)N3CCCC(C(=O)N4CCN(c5cc(C)ccc5C)CC4)C3)ccc21 (stereo not drawn) | 45.4% (inactive) |
| Oc1[nH]c2ccccc2c1N=NC(=S)N1CCOCC1 | 94.8% (active) |
| Cc1ccc(N(Cc2cc(=O)[nH]c3ccccc23)C(=O)CCl)c(C)c1 | 100% (active) |
| Cc1ccc(O)c(N=Cc2cc(Cc3ccccc3)cc([N+](=O)[O-])c2O)c1 | -1.6% (inactive) |
| O=C(NC(=S)N1CCN(c2ccc(C(F)(F)F)cc2[N+](=O)[O-])CC1)c1cccs1 | 101% (active) |
| O=C(COc1ccc(C(=O)c2ccccc2)cc1)Nc1cccnc1 | 46.8% (inactive) |
| Cc1cccc(N(Cc2cc(=O)[nH]c3ccccc23)C(=O)CCl)c1 | 78.4% (active) |
